Compound activity deposited in PubChem by National Center for Advancing Translational Sciences (NCATS).
Shown are actives, neighbours in structure and some others; about 8.5% of the full set was active somewhere.
ALDH1A1 inh = blocks purified human ALDH1A1 activity | Potency, µM (highest dose often 75.3 µM), most hits filed as inhibitors | 220,000 tested, 7.3% active | Purified ALDH1A1, NADH fluorescence, propionaldehyde substrate | P00352; active = well fitted inhibition curve with a large enough effect, not every such curve was filed as active; inconclusive = small, poorly fitted or top-dose-only effect, or another doubt; inactive = no such curve, though single readings can be large or run the other way
Sfp PPTase inh = Sfp phosphopantetheinyl transferase inhibition; Q9F4F7; Biochemical Sfp PPTase activity, qHTS; Potency, µM, hits mostly inhibitors; 310,000 tested, 3.5% active;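 also: the enzyme is Sfp with the accession as filed and its product quenches rhodamine fluorescence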
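Fluorescence-quenching assay with 15 nM Sfp, 5 uM rhodamine-CoA and 12.5 uM BHQ-2-labelled ybbR peptide in pH 7.6 Hepes/MgCl2 buffer. Enzyme was pre-incubated with compound for 15 min at room temperature. Rate was taken from the 30-min fluorescence change (525/598 nm).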
FBPA coupling cs = inhibits coupling enzyme system, counter-screen for aldolase hits. coupling enzyme system counterscreen, AmpLite Red fluorescence. activity change, negative = inhibition, % at 58.2 µM, hits read low. 290,000 tested, 0.67% active. AID 2472; in the data active = activity change below about -30%
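Fluorescence at 525 nm excitation and 598 nm emission measured inhibition of the coupled detection system without aldolase. Compounds (at 57.5 uM final) were preincubated 10 min at room temperature with coupling enzyme reagent before a 20 min substrate/AmpLite Red step.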
JMJD2E inh = inhibitors of human JMJD2E histone demethylase | JMJD2E catalytic domain, FDH-coupled NADH fluorescence (FDH is formaldehyde dehydrogenase) | AID 2147 | Potency, µM (series often up to 57.1 µM), usual class: inhibitors | B2RXH2 | 230,000 tested, 1.6% active; active = well fitted inhibition curve with a large enough effect, not every such curve was filed as active; inconclusive = small, poorly fitted or top-dose-only effect, or another doubt; inactive = no such curve, though single readings can be large or run the other way; also: nearly all actives have a fitted effect of over 50% in size
Target sequence (B2RXH2 1-337 limits assumed): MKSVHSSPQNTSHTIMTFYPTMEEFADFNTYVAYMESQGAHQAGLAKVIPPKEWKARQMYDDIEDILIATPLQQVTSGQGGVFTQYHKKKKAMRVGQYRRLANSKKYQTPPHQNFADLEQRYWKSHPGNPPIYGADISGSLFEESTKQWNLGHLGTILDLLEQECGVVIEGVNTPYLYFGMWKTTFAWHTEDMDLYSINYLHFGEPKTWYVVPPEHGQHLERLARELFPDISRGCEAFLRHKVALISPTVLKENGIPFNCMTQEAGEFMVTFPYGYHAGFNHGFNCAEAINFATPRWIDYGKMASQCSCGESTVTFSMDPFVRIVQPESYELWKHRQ
GoLoco inh red = blocks human Gai1 binding to RGS12 GoLoco peptide, red readout | P63096 | Gai1:RGS12 GoLoco peptide FP, rhodamine, 10 min | Potency, µM (highest dose often 61.6 µM), usual class: inhibitors | 230,000 tested, 0.44% active; active = well fitted inhibition curve with a large enough effect, not every such curve was filed as active; inactive = no such curve, though single readings can be large or run the other way; also: nearly all actives have a fitted effect of over 30% in size
Target sequence (P63096 whole entry, looked up): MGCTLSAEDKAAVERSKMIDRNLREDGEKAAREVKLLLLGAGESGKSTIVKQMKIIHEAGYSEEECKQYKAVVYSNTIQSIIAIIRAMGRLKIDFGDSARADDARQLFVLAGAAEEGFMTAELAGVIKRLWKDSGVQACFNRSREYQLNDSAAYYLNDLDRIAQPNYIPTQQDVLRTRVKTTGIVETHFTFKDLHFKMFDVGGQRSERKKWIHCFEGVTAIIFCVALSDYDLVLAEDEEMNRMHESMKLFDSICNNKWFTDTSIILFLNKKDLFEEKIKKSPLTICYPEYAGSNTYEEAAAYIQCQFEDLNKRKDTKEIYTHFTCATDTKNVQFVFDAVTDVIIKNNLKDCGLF
NPSR antag = neuropeptide S receptor (human) antagonism, cAMP | CHO-NPSR cells, cAMP TR-FRET, antagonist mode | Potency, µM (highest dose often 38.3 µM), hits mostly inhibitors | 220,000 tested, 1% active | AID 1461; also: nearly all actives have a fitted effect of over 50% in size
Hits are given with their value; n = inactive; u = inconclusive; x = no result given. Unless noted, calls follow the shape of the dose curve; as a rule, active = well fitted curve in the direction sought with a large enough effect; inconclusive = small, poorly fitted or top-dose-only effect, or another doubt; inactive = no such curve, though single readings can be large; an effect the other way counts as inactive or inconclusive.

SMILES | ALDH1A1 inh | Sfp PPTase inh | FBPA coupling cs | JMJD2E inh | GoLoco inh red | NPSR antag
COc1cc(/C=N/NS(=O)(=O)c2ccc(C)c([N+](=O)[O-])c2)cc([N+](=O)[O-])c1O | x | n | n | x | x | x
CC(C)c1ccc(NC(=O)Cn2c(=O)oc3cccnc32)cc1 | x | n | n | n | n | n
CCc1nnc(N/N=C/c2c(C)[nH]c3ccccc23)n1N | n | 8.91µM | n | n | n | n
Cc1ccc(-c2nn(-c3ccccc3)cc2/C=N/n2c(-c3ccncc3)n[nH]c2=S)cc1 | x | n | n | n | n | n
Cc1cc(C)c(C#N)c(SCC(=O)N2CCCCC2)n1 | 13µM | 32µM | n | n | n | n
O=C(NC(=S)NCc1ccccc1)c1cccnc1 | n | n | n | n | n | n
Cc1cc(C)cc(NS(=O)(=O)c2ccc(NC(=S)NC(=O)c3cccs3)cc2)c1 | 10µM | n | n | n | n | u
Cc1nc2ccccc2c(=O)n1/N=C/c1c(O)ccc2ccccc12 | n | n | n | n | n | n
Cc1ccc(-c2nc3sc(C(N)=O)c(N)c3c3c2CCCC3)cc1 | n | 39.8µM | n | n | n | n
Cc1noc(C)c1CSc1nc2ccccc2c(=O)n1-c1ccc(Cl)cc1 | n | n | n | n | n | 10µM
CCC1=C2CC[C@H]3C(=O)NC(=O)[C@H]3[C@H]2[C@@]2(Cc3ccccc3)C(=NCc3ccccc3)OC(=O)N2C1=O | n | n | n | n | n | x
COCC(C)NC(=O)NC1(C(F)(F)F)Oc2ccc(Cl)cc2O1 (stereo unspecified) | 22µM | n | n | u | x | n
CC(C)C(NC(=O)CC12CC3CC(CC(C3)C1)C2)C(=O)O (stereo unspecified) | n | n | n | n | n | u
C=Cc1ccc(C=C)cc1 | 14µM | x | x | x | n | x
CCCC(=O)Nc1nc(C)c(-c2csc(Nc3ccccc3C)n2)s1 | 10µM | 20µM | n | n | n | n
C/C(=N/Nc1ccc(C)cc1)C1(C)N(O)C(C)(C)C(c2ccco2)=[N+]1[O-] (stereo unspecified) | 25µM | n | n | u | n | n
O=c1[nH]sc2ccccc12 | u | 5µM | n | u | n | n
COc1ccc(NS(=O)(=O)c2ccc3c(c2)Cc2ccccc2-3)cn1 | n | 71µM | n | n | n | u
COC(=O)c1c(NC(=O)c2ccccc2)sc(C(N)=O)c1C | u | n | n | u | n | u
CC1CCN(c2ccc(/C=N\Nc3nncn3N)cc2[N+](=O)[O-])CC1 | u | 79.4µM | n | u | n | n
Cc1cc(N/N=C/c2ccccc2Br)nc2ccccc12 | n | u | n | n | n | n
COc1ccc(C(=O)NC(=S)Nc2nc(C)c(C(=O)N(C)C)s2)cc1 | u | 63µM | n | n | n | n
NC(=O)c1ccc(NC(=O)CSc2nncn2-c2ccccc2)cc1 | x | n | n | x | x | x
COc1cccc(/C=C/C(=O)OCC(=O)N2c3ccccc3NC(=O)C2(C)C)c1 | n | n | n | u | n | n
CCOC(=O)c1c(N)sc2c1CCN(CCc1ccccc1)C2 | x | n | n | x | x | x
SMILES | ALDH1A1 inh | Sfp PPTase inh | FBPA coupling cs | JMJD2E inh | GoLoco inh red | NPSR antag
Cc1nc(SCC(=O)c2cccc([N+](=O)[O-])c2)n[nH]1 | u | 20µM | n | n | n | n
CCOC(=O)C1=NOC2C(=O)N(c3ccc(Cl)cc3Cl)C(=O)C12 (stereo unspecified) | 0.708µM | n | n | n | n | n
CCCS(=O)(=O)c1c(S(=O)(=O)CCC)c2c(N)cccn2c1C(=O)OC | n | 28µM | n | u | n | n
COC(=O)N1[C@H](C)C=C[C@]1(Cc1ccccc1)C(=O)NCc1ccccn1 | u | n | n | n | n | x
COc1ccc(N2C(=O)CC(Sc3nnnn3-c3ccc(F)cc3)C2=O)cc1 (stereo unspecified) | 2.5µM | 16µM | n | n | n | n
O=C(COC(=O)c1cccs1)c1ccc2ccccc2c1 | n | u | n | n | n | n
CSc1ccc(OC2CCCCC2NS(=O)(=O)c2ccccc2)cc1 (stereo unspecified) | 1.3µM | n | n | n | n | n
Cc1nc(SCc2ccccc2F)c2oc3ccccc3c2n1 | x | 79.4µM | n | n | n | n
CCCCn1nnnc1SCC(=O)c1ccccc1F | n | n | n | n | n | n
Cc1ccc(N2C(=O)CC(Sc3ccccc3C(=O)O)C2=O)c([N+](=O)[O-])c1 (stereo unspecified) | 2µM | 7.1µM | n | n | n | n
Cc1ccc(F)cc1NC(=O)CSc1ncccn1 | n | n | n | n | n | n
CCN1CCN(C(=S)NC(CC(=O)c2ccccc2)c2ccccc2)CC1 (stereo unspecified) | n | n | n | n | n | n
CCN1C(=O)C(O)(CC(=O)c2ccc(-n3cccc3)cc2)c2ccccc21 (stereo unspecified) | n | n | n | n | n | n
Cc1cc(C(=O)CN2C(=O)C(=O)N(CC(C)C)C2=O)c(C)n1-c1ccccc1F | u | n | n | n | n | n
Cc1nc(SCC(=O)O)c2oc3ccccc3c2n1 | n | n | n | n | n | n
CC(CC(=O)Nc1cccc(F)c1)S(=O)(=O)c1ccc2c(c1)NC(=O)CO2 (stereo unspecified) | x | n | n | x | x | x
COc1cc(C)c(NC(=O)C(=S)NCCc2ccccc2)cc1C | u | 16µM | n | n | n | n
CC(=O)N1c2ccccc2C2(O)N=C(C)SC12 (stereo unspecified) | n | n | n | n | 7.94µM | n
COC(=O)c1ccccc1NC(=O)c1ccc(COc2cccc3ccccc23)o1 | n | 56µM | n | u | n | n
CC(C)Nc1nc(Oc2ccc(=O)n(-c3ccccc3)n2)nc(N(C)C)n1 | x | n | n | n | n | n
Cc1ccc(C)c(OCCOCCN2CC(C)OC(C)C2)c1C (stereo unspecified) | 15.8µM | u | n | u | n | n
CCCS(=O)(=O)N1CCCC(C(=O)Oc2ccc(C)c(C)c2)C1 (stereo unspecified) | x | n | n | x | x | x
O=c1c(Cc2ccccc2)c(O)ccn1Cc1ccc2c(c1)OCO2 | 2.2µM | n | n | n | n | n
COc1cccc(C(=O)NCc2ccc3[nH]c(C)cc3c2)c1 | 28µM | u | n | n | n | n
Cc1cccc(NNC(N)=S)c1 | 8.9µM | 14µM | n | n | n | n
CCOC(=O)c1sc2nc(CSc3ccccc3)nc(NCCN(C)C)c2c1C | n | n | n | n | n | u
N#C/C(=C\c1ccc(F)cc1F)S(=O)(=O)c1ccccn1 | n | n | n | n | n | n
